The supplement of paper PMC10849652
Targets with a hit are over-represented here; the source holds about 8,800 in all. About 0.5% of all pairs of compound and target were hits.

Key:
Test in all cases: log2 fold change, soluble protein after heating vs DMSO (PISA); higher = thermal stabilisation; K562 lysate, 10 uM; active = over 0.2 and 3.5 SD of the protein, either way, in both replicates (recomputed)
vemurafenib = compound: CCCS(=O)(=O)Nc1ccc(F)c(C(=O)c2c[nH]c3ncc(-c4ccc(Cl)cc4)cc23)c1F [vemurafenib]
Method in brief: (§1)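 Quantification was by TMTpro 16plex LC-MS/MS with equalised channel sums, applied to the supernatant after 21,000xg for 90 min. Samples were crude K562 extract at 1 mg/mL protein in PBS pH 7.4 with 1 mM MgCl2, treated with 10 μM compound for 30 min, heated for 3 min across 48°C-58°C, pooled and brought to 0.5% NP-40 at 4°C. Values are log-two fold changes in thermal stability relative to solvent controls, from duplicates.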

[1] = compound: CCCS(=O)(=O)Nc1ccc(F)c(C(=O)c2c[nH]c3ncc(Cl)cc23)c1F
Method in brief: as §1

barasertib = compound: CCN(CCCOc1ccc2c(Nc3cc(CC(=O)Nc4cccc(F)c4)[nH]n3)ncnc2c1)CCOP(=O)(O)O [barasertib]
Method in brief: as §1

[2] = compound: CC[C@@H]1C(=O)N(C)c2cnc(Nc3ccc(C(=O)NC4CCN(C)CC4)cc3OC)nc2N1C1CCCC1
Method in brief: as §1

volasertib = compound: CC[C@@H]1C(=O)N(C)c2cnc(Nc3ccc(C(=O)N[C@H]4CC[C@H](N5CCN(CC6CC6)CC5)CC4)cc3OC)nc2N1C(C)C [volasertib]
Method in brief: as §1

[3] = compound: CCn1c(C(=O)N(C2CC2)C2CC2)cc2c3c(ncn3C)c(Nc3cc(C)n(C)n3)nc21
Method in brief: as §1

[4] = compound: CCn1cc(-c2ccnc3[nH]c(-c4cccc(CN(C)C)c4)cc23)c(-c2ccc(NC(=O)N(C)C)cc2)n1
Method in brief: as §1

[5] = compound: CN1CCC(CNc2ccc3ncc(-c4cccc(OC(F)(F)F)c4)n3n2)CC1
Method in brief: as §1

saracatinib = compound: CN1CCN(CCOc2cc(OC3CCOCC3)c3c(Nc4c(Cl)ccc5c4OCO5)ncnc3c2)CC1 [saracatinib]
Method in brief: as §1

sotrastaurin = compound: CN1CCN(c2nc(C3=C(c4c[nH]c5ccccc45)C(=O)NC3=O)c3ccccc3n2)CC1 [sotrastaurin]
Method in brief: as §1

Measured: log2 fold change

BMS1 (UniProt Q14692)
inactive: vemurafenib -0.038 | [1] 0.023 | barasertib 0.127 | [2] -0.027 | volasertib -0.018 | [3] 0.012 | [4] -0.054 | [5] 0.006 | saracatinib -0.004 | sotrastaurin 0.005

CALM2 (UniProt P0DP24)
inactive: vemurafenib 0.028 | [1] 0.011 | [2] 0.038 | volasertib 0.024 | [3] -0.079 | [4] -0.22 | [5] 0.237 | saracatinib 0.029 | sotrastaurin 0
active: barasertib 0.564

CDS2 (UniProt O95674)
Chain of UniProt O95674 (O95674 whole entry, looked up): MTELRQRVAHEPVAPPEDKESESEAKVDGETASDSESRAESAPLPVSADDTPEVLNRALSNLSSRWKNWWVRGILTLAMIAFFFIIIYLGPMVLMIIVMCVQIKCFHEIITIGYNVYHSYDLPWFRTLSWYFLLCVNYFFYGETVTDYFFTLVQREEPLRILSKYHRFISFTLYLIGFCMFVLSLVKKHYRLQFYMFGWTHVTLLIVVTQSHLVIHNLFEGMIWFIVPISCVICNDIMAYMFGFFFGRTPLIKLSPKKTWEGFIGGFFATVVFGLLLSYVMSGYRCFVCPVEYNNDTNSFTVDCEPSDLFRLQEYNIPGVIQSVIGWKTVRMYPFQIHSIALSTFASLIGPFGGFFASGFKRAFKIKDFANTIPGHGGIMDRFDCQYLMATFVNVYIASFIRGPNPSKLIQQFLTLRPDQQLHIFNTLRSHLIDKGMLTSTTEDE
inactive: vemurafenib 0.09 | [1] 0.041 | barasertib 0.027 | [2] 0.026 | volasertib 0.005 | [3] -0.006 | [4] 0.015 | [5] 0.004 | saracatinib -0.053 | sotrastaurin 0.037

ATP9B (UniProt O43861)
Chain of UniProt O43861 (O43861 whole entry, looked up): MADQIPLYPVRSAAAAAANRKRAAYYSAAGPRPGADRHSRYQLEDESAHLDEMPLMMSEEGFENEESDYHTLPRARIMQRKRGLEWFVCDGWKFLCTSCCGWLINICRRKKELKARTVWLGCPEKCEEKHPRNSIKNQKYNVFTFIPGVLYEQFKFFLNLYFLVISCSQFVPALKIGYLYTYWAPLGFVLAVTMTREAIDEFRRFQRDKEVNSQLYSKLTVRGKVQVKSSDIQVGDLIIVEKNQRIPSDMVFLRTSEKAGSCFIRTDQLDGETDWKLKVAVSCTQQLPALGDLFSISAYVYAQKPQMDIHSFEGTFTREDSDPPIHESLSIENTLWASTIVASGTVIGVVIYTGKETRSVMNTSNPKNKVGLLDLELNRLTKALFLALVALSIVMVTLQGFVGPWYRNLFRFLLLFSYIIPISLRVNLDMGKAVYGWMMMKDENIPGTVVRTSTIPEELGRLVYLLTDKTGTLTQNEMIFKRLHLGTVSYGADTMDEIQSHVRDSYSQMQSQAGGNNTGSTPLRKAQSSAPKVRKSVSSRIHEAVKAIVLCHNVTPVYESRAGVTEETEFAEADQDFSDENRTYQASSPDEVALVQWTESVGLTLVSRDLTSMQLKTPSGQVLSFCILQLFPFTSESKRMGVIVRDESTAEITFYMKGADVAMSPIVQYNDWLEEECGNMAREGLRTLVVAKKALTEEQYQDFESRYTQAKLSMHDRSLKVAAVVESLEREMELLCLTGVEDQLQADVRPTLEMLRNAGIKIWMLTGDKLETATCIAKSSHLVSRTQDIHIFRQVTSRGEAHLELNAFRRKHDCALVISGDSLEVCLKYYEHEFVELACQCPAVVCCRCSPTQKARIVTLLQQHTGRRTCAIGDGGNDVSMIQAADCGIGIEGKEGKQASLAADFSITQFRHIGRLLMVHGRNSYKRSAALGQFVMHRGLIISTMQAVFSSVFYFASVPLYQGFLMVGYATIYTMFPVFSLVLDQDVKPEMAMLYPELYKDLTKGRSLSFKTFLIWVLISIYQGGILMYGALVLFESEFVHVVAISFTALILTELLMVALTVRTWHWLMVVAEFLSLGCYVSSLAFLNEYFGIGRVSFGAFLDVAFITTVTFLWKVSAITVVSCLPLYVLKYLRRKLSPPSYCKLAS
inactive: vemurafenib -0.046 | [1] 0.02 | barasertib -0.024 | [2] -0.081 | volasertib -0.051 | [3] -0.015 | [4] -0.07 | [5] 0.189 | saracatinib 0.046 | sotrastaurin -0.071

BOLA2 (UniProt Q9H3K6)
Chain of UniProt Q9H3K6 (Q9H3K6 whole entry, looked up): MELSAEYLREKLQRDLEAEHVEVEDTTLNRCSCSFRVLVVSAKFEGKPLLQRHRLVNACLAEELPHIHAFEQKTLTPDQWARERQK
inactive: vemurafenib -0.086 | [1] -0.043 | barasertib 0.129 | [2] -0.068 | volasertib 0.004 | [3] 0.067 | [5] -0.04 | saracatinib -0.033 | sotrastaurin -0.038
active: [4] 0.604

C18orf32 (UniProt Q8TCD1)
Chain of UniProt Q8TCD1 (Q8TCD1 whole entry, looked up): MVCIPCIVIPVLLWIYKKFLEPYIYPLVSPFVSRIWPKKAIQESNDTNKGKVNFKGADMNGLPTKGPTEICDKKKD
inactive: vemurafenib 0.164 | [1] -0.044 | barasertib -0.019 | [2] 0.125 | volasertib 0.054 | [3] 0.054 | [4] -0.073 | [5] 0 | saracatinib 0.006 | sotrastaurin -0.112

CDC16 (UniProt Q13042)
inactive: vemurafenib -0.042 | [1] 0.001 | barasertib -0.018 | [2] -0.074 | volasertib -0.063 | [3] 0.043 | [4] 0.046 | [5] -0.041 | saracatinib -0.005 | sotrastaurin 0.02

CDC25C (UniProt P30307)
inactive: vemurafenib 0.031 | [1] 0.093 | barasertib -0.028 | [2] -0.08 | volasertib -0.004 | [3] 0.083 | [4] 0.314 | [5] 0.155 | saracatinib -0.053 | sotrastaurin 0.016

BRD4 (UniProt O60885)
active: [2] 0.538 | volasertib 0.217
inactive: vemurafenib 0.049 | [1] 0.016 | barasertib -0.007 | [3] -0.008 | [4] -0.007 | [5] 0.037 | saracatinib -0.025 | sotrastaurin -0.012

CCNB2 (UniProt O95067)
inactive: vemurafenib 0.04 | [1] -0.008 | barasertib 0.06 | [2] 0.037 | volasertib -0.072 | [3] -0.059 | [4] -0.085 | [5] 0.011 | saracatinib 0.038 | sotrastaurin 0.078

CHCHD7 isoform 4 (UniProt Q9BUK0)
Chain of UniProt Q9BUK0 (Q9BUK0 whole entry, looked up): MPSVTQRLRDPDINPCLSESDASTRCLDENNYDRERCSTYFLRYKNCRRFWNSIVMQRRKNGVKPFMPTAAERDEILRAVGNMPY
inactive: vemurafenib 0.026 | [1] 0.06 | barasertib -0.026 | [2] 0.073 | volasertib -0.064 | [3] 0.021 | [5] 0.155 | saracatinib -0.021 | sotrastaurin 0.077
active: [4] -0.71

CAPNS1 (UniProt P04632)
inactive: vemurafenib -0.032 | [1] 0.021 | barasertib 0.11 | [2] -0.027 | volasertib 0.04 | [3] -0.006 | [5] 0.07 | saracatinib 0.003 | sotrastaurin -0.012
active: [4] -0.334

CARD11 (UniProt Q9BXL7)
Chain of UniProt Q9BXL7 (Q9BXL7 whole entry, looked up): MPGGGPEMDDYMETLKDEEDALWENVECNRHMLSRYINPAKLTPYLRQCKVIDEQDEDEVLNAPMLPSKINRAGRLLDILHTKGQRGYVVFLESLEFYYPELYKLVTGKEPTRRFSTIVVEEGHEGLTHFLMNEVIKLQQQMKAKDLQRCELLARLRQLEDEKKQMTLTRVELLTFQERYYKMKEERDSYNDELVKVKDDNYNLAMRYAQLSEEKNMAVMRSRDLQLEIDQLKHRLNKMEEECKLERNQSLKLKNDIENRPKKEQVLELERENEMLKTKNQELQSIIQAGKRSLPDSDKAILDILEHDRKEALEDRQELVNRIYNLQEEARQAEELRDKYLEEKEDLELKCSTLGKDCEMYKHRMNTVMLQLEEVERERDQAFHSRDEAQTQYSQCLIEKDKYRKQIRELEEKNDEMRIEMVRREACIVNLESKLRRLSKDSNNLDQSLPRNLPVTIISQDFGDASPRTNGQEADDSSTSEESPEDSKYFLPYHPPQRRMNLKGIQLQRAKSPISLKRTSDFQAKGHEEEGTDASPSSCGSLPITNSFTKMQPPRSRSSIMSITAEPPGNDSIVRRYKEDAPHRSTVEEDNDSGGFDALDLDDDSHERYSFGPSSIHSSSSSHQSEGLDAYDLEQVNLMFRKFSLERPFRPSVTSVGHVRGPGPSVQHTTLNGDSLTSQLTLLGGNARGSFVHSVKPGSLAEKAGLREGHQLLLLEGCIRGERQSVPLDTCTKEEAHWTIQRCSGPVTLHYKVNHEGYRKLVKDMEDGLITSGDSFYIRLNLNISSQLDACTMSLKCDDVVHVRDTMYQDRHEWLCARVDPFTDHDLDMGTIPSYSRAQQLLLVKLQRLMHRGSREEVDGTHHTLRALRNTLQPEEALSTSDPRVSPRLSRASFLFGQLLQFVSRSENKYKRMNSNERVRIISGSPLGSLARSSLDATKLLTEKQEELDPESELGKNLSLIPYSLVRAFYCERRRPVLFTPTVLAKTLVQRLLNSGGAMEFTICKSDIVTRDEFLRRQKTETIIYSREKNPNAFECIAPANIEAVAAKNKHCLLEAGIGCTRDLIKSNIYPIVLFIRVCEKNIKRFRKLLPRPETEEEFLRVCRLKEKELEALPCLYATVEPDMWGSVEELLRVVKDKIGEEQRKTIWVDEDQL
inactive: vemurafenib 0.088 | [1] 0.012 | barasertib -0.075 | [2] -0.087 | volasertib -0.071 | [3] 0.082 | [4] -0.024 | [5] -0.014 | saracatinib 0.063 | sotrastaurin 0.002

CCNYL1 (UniProt Q8N7R7)
inactive: vemurafenib -0.072 | [1] 0.003 | barasertib -0.046 | [2] 0.031 | volasertib -0.046 | [3] 0.012 | [4] -0.188 | [5] 0.269 | saracatinib 0.051 | sotrastaurin 0.034

CASP9 (UniProt P55211)
inactive: vemurafenib -0.017 | [1] 0.001 | barasertib -0.002 | [2] 0.025 | volasertib 0.029 | [3] -0.061 | [4] -0.013 | [5] 0.005 | saracatinib 0.003 | sotrastaurin 0.045

ATRIP (UniProt Q8WXE1)
active: [2] -0.281
inactive: vemurafenib 0.174 | [1] 0.002 | barasertib -0.036 | volasertib -0.06 | [3] -0.013 | [4] 0.031 | [5] -0.001 | saracatinib 0.048 | sotrastaurin 0.002

ATP2B4 (UniProt P23634)
inactive: vemurafenib 0.002 | [1] -0.002 | barasertib 0.026 | [2] -0.027 | volasertib -0.004 | [3] -0.019 | [4] -0.185 | [5] 0.145 | saracatinib 0.024 | sotrastaurin 0.009

ATAD3B (UniProt Q5T9A4)
active: [4] 0.383
inactive: vemurafenib -0.022 | [1] 0.016 | barasertib -0.007 | [2] -0.004 | volasertib -0.019 | [3] 0.014 | [5] -0.205 | saracatinib -0.018 | sotrastaurin -0.013

BAHCC1 (UniProt Q9P281)
inactive: vemurafenib 0.11 | [1] 0.004 | [2] -0.247 | volasertib 0 | [4] 0.415 | [5] 0.219 | saracatinib 0.025 | sotrastaurin 0.127

C5orf51 (UniProt A6NDU8)
Chain of UniProt A6NDU8 (A6NDU8 whole entry, looked up): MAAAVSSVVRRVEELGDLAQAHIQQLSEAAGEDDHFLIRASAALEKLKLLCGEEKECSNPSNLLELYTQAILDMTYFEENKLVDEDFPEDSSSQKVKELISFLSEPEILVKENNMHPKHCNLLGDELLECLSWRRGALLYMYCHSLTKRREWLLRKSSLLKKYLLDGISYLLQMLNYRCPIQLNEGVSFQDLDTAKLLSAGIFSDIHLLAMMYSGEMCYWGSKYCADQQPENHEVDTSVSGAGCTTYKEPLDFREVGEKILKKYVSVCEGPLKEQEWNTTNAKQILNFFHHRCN
inactive: vemurafenib -0.002 | [1] 0.009 | barasertib 0.046 | [2] -0.014 | volasertib -0.029 | [3] 0.053 | [4] 0.036 | [5] -0.137 | saracatinib 0.016 | sotrastaurin 0.036

AVEN (UniProt Q9NQS1)
Chain of UniProt Q9NQS1 (Q9NQS1 whole entry, looked up): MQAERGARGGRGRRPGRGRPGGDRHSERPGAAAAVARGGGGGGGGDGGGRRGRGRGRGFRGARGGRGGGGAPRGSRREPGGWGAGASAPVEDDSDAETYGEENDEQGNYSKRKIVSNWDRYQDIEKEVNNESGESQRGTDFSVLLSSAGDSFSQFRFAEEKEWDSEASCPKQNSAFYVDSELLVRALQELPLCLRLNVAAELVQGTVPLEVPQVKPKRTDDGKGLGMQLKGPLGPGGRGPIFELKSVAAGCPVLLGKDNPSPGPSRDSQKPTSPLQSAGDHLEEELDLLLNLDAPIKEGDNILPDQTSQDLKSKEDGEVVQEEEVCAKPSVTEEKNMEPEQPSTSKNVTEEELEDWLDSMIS
inactive: vemurafenib 0.177 | barasertib -0.091 | [2] 0.117 | [3] -0.025 | [5] 0.167 | saracatinib 0 | sotrastaurin -0.007
active: [4] -0.651

C1orf131 isoform 5 (UniProt Q8NDD1)
Chain of UniProt Q8NDD1 (Q8NDD1 whole entry, looked up): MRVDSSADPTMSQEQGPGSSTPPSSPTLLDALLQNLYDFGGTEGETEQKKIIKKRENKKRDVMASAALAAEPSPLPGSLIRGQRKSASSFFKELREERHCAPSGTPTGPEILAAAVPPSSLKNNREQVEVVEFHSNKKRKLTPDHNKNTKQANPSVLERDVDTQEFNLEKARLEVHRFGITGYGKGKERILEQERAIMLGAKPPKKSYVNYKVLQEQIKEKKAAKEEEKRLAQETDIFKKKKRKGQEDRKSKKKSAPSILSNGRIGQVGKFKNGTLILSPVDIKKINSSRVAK
inactive: vemurafenib 0.034 | [1] 0.026 | [2] 0.148 | volasertib -0.029 | [3] -0.042 | [4] -0.242 | [5] 0.095 | saracatinib -0.009 | sotrastaurin 0.017

CCNK isoform 4 (UniProt O75909)
inactive: vemurafenib -0.013 | [1] 0.006 | barasertib -0.028 | [2] 0.04 | volasertib -0.009 | [3] -0.007 | [4] -0.185 | [5] 0.095 | saracatinib 0.049 | sotrastaurin 0.004

BTK isoform 2 (UniProt Q06187)
Chain of UniProt Q06187 (Q06187 whole entry, looked up): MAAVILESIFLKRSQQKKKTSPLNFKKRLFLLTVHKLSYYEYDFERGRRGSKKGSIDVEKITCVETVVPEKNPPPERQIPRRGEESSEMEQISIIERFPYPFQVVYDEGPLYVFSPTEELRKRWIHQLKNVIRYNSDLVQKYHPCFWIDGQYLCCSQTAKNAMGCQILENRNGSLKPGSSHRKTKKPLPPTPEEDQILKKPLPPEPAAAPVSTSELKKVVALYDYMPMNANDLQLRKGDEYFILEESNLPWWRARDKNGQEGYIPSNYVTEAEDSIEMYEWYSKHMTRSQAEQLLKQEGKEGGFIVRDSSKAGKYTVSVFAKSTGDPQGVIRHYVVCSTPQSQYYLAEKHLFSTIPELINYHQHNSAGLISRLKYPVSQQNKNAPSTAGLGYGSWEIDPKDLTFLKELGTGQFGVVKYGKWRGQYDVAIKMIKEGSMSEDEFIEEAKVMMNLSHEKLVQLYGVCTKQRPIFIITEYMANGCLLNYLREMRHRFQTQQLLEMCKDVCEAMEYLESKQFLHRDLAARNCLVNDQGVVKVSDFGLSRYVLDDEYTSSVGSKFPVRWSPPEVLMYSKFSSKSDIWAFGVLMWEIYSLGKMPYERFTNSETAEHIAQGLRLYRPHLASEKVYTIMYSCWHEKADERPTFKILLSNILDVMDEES
inactive: vemurafenib -0.014 | [1] 0.013 | barasertib 0.128 | volasertib -0.106 | [3] 0.01 | [4] -0.147 | [5] 0.053 | saracatinib 0.058 | sotrastaurin -0.026

CDC45 isoform 3 (UniProt O75419)
inactive: vemurafenib 0.009 | [1] 0.042 | barasertib -0.015 | [2] -0.05 | volasertib -0.017 | [3] -0.05 | [4] -0.096 | [5] -0.04 | saracatinib 0.007 | sotrastaurin 0.027

CDK9 isoform 2 (UniProt P50750)
Chain of UniProt P50750 (P50750 whole entry, looked up): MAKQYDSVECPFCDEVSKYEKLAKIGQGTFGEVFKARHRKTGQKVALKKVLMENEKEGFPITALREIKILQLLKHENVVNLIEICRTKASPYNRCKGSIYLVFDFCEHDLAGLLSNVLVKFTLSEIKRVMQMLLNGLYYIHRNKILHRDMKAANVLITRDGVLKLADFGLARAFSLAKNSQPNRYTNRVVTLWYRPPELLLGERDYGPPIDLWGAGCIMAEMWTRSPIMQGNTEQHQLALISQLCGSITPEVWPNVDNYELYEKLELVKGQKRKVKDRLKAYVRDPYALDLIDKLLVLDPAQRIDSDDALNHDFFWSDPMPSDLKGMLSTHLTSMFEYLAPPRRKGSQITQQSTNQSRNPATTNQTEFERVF
active: sotrastaurin 0.34
inactive: vemurafenib -0.117 | [1] -0.064 | barasertib -0.025 | [2] 0.009 | volasertib 0.002 | [3] 0.175 | [4] -0.203 | [5] 0.079 | saracatinib 0.005

CCDC186 (UniProt Q7Z3E2)
active: [4] 0.332
inactive: vemurafenib -0.007 | [1] 0.069 | barasertib -0.029 | [2] 0.069 | volasertib 0.031 | [3] 0.019 | [5] -0.033 | saracatinib -0.003 | sotrastaurin -0.054

ATG4A (UniProt Q8WYN0)
inactive: vemurafenib -0.045 | [1] 0.033 | barasertib 0.012 | [2] -0.047 | volasertib -0.015 | [3] 0.008 | [4] 0.027 | [5] -0.045 | saracatinib 0.034 | sotrastaurin -0.043
